Reference: paper PMC7826789 (International Journal of Molecular Sciences, 2021)

tested on: MAPK14

Kinases covered, MAPK14:
O=c1[nH]c2cc(Nc3ccc(F)cc3F)ccc2n1CC1CCCCC1 [BI00601000]
CCc1nc(-c2cccc(C)c2)c(-c2ccncc2)s1 [TPKI-106]
COCCNC(=O)c1ccc(-c2cc(C(=O)NC3CC3)cc(F)c2C)cc1 [GW868318]
Cc1ccc(-n2nc(C(C)(C)C)cc2NC(=O)Nc2ccc(OCCN3CCOCC3)cc2)cc1 [BIRB0876BS]
Fc1ccc(-c2nn3ccccc3c2-c2ccncc2)cc1 [GW434756X]
Cc1ccc(C(=O)NCC(N)=O)cc1-n1c(C)cc(OCc2ccc(F)cc2F)c(Br)c1=O [PFE-PKIS 1]
O=C(O)/C=C/C(=O)O.OCCCNc1nccc(-c2c(-c3ccc(F)cc3)nn3cc(C(F)(F)F)ccc23)n1 [GW569293E]
Nc1nccc(-c2c(-c3ccc(F)cc3)ncn2C2CCN(Cc3ccccc3)CC2)n1 [SB-219980]
CCc1ccc(Oc2nccc(-c3c(-c4ccc(F)cc4)ncn3C3CCNCC3)n2)cc1 [SB-242719]
